Results reported in PubChem BioAssay (Tox21).
Where “and” joins values, the source holds several entries; their conditions need not be identical. Equal entries are not always repeated. Results filed as inconclusive are left out. A call without a number means that no potency is given here. Calls of active or inactive are those of the source. Unless noted, calls come from the whole dose curve; as a rule, active = well fitted curve in the direction sought with a large enough effect in the repeat runs; inconclusive = weak or mixed curves; inactive = no such curve, though single readings can be large; an effect the other way counts as inactive or inconclusive.

Key:
[1] = qHTS assay to identify small molecule antagonists of the estrogen receptor alpha (ER-alpha) signaling pathway using the BG1 cell line in the presence of 0.1 nM 17-beta-estradiol - cell viability counter screen (AID 1259241); note: nearly all actives have a fitted effect of over 40% in size
How it was run: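 Viability in VM7Luc4E2 cells after 22 hr compound exposure under 0.1 nM 17beta-estradiol stimulation, by CellTiter-Fluor.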

[2] = target: Estrogen receptor (Homo sapiens) (UniProt P03372); assay: qHTS assay to identify small molecule antagonists of the estrogen receptor alpha (ER-alpha) signaling pathway using the BG1 cell line in the presence of 0.1 nM 17-beta-estradiol (AID 1259244); note: nearly all actives have a fitted effect of over 50% in size; note: potency is the fitted concentration of half-maximal effect
Sequence of Estrogen receptor (Homo sapiens) (P03372 whole entry, looked up): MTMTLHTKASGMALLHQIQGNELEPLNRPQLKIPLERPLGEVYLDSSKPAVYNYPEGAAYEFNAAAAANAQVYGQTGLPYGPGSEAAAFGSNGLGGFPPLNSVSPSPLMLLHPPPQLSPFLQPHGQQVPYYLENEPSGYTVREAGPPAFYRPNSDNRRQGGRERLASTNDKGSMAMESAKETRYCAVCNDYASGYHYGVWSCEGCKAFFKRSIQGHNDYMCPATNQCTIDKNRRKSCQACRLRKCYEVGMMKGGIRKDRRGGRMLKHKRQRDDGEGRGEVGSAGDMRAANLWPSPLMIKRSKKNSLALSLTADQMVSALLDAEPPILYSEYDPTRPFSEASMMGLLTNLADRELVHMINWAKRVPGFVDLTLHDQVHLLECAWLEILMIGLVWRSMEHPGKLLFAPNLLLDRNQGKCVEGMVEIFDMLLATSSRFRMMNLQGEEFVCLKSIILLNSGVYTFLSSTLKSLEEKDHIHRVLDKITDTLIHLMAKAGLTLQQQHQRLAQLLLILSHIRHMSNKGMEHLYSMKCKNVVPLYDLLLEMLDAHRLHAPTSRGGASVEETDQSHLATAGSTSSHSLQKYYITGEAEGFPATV
How it was run: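 VM7Luc4E2 cells (endogenous full-length ER-alpha, stable 4xERE-luciferase) were grown 5 days in phenol red-free medium with charcoal-stripped FBS, then exposed 22 h at 37C to compounds plus 0.1 nM (final) 17beta-estradiol; ONE-Glo luminescence read-out.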

[3] = qHTS assay to identify small molecule HDAC inhibitors (AID 1259364); note: top concentration of the series differs between compounds; nearly all actives have a fitted effect of over 45% in size
How it was run: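 Wild-type HCT-116 cells were plated overnight, exposed to compounds for 2 h at 37 °C, then given HDAC-Glo class I/II luminogenic reagent for 30 min at room temperature before luminescence was read.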

[4] = qHTS assay to identify small molecule HDAC inhibitors - cell viability counter screen (AID 1259365); note: series mostly up to about 92 µM; nearly all actives have a fitted effect of over 50% in size
How it was run: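 Cytotoxicity was gauged in wild-type HCT-116 cells after a brief 2hr treatment with DMSO-dissolved compounds at 37C and 5% CO2, using CellTiter-Glo luminescence developed for 30min at room temperature.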

[5] = qHTS assay to identify small molecule agonists of the sonic hedgehog signaling (Shh) pathway - cell viability counter screen (AID 1259366); note: nearly all actives have a fitted effect of over 50% in size; note: potency is the fitted concentration of half-maximal effect
How it was run: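 Stable Gli1-Luc NIH/3T3 clone, 2,000 cells/well. Compound exposure 24hr at 37C. Read-out: CellTiter-Fluor fluorescence.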

[6] = qHTS assay to identify small molecule antagonists of the sonic hedgehog signaling (Shh) pathway - cell viability counter screen (AID 1259367); note: nearly all actives have a fitted effect of over 55% in size; note: potency is the fitted concentration of half-maximal effect
How it was run: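 NIH/3T3-derived Gli1-Luc reporter cells (2,000 per well) rested 4 hr at 37 C, then received DMSO compounds plus conditioned medium. After 23 hr of treatment, CellTiter-Fluor was added for 1 hr at 37C and fluorescence read.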

[7] = qHTS assay to identify small molecule agonists of the sonic hedgehog signaling (Shh) pathway (AID 1259368; calls by dose curve; note: series mostly up to about 92 µM; nearly all actives have a fitted effect of over 15% in size)
How it was run: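 NIH/3T3-derived 3T3Gli1-Luc cells carrying a stably integrated Gli1 response element–firefly luciferase reporter were plated, left 4 hr at 37 C, then given compounds in DMSO for 24 hr. Luminescence was read 30 min after adding luciferase reagent.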

[8] = qHTS assay to identify small molecule antagonists of the sonic hedgehog signaling (Shh) pathway (AID 1259369; calls by dose curve; note: nearly all actives have a fitted effect of over 45% in size; note: potency is the fitted concentration of half-maximal effect)
How it was run: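 NIH/3T3-derived 3T3Gli1-Luc cells with stably integrated Gli1-Luc reporter were preincubated 4hr at 37 C, then given compounds in DMSO plus Shh conditioned medium and incubated 24hr. Firefly luciferase luminescence read after 30min reagent at room temperature.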

[9] = target: Estrogen receptor beta (Homo sapiens) (UniProt Q92731); assay: qHTS assay to identify small molecule agonists of the estrogen receptor beta (ER-beta) signaling pathway (AID 1259377; active = well fitted activation curve with a large enough effect in the signal ratio in the repeat runs, not every such curve was filed as active; the % refers to the signal ratio)
Sequence of Estrogen receptor beta (Homo sapiens) (Q92731 whole entry, looked up): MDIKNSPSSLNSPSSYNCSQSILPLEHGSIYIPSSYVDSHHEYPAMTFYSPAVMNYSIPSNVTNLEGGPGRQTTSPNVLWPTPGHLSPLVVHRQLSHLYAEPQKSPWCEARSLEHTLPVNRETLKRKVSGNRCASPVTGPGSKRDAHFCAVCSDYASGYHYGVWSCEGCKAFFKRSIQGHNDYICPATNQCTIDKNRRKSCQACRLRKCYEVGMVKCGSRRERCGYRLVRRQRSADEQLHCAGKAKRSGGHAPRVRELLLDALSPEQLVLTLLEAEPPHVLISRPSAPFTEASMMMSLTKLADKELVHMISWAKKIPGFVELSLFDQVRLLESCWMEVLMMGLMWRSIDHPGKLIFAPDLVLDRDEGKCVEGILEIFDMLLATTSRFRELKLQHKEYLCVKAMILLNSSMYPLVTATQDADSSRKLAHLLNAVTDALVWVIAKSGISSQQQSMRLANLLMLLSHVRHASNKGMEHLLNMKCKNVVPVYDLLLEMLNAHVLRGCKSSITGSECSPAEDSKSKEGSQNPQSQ
How it was run: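 Measured by fluorescence intensity from a B/G FRET beta-lactamase substrate (2 h, room temperature) in ER-beta-UAS-bla HEK293T cells treated with DMSO-dissolved compounds for 16 hr at 37C and 5% CO2.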

[10] = qHTS assay to identify small molecule agonists of the androgen receptor (AR) signaling pathway in the presence of an antagonist - cell viability counter screen (AID 1259379); note: nearly all actives have a fitted effect of over 25% in size; note: potency is the fitted concentration of half-maximal effect
How it was run: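 MDA-kb2 human breast carcinoma cells (stable MMTV-luciferase, AR/GR responsive) were seeded 3,000 cells/well, pre-incubated 5 hr at 37C without CO2, then given 3.0uM nilutamide and compounds at 15 concentrations for 16 hr. Viability was read by CellTiter-Fluor fluorescence.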

[11] = qHTS assay to identify small molecule agonists of the estrogen receptor beta (ER-beta) signaling pathway - cell viability counter screen (AID 1259380); note: nearly all actives have a fitted effect of over 30% in size; note: potency is the fitted concentration of half-maximal effect
How it was run: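 ER-beta-UAS-bla HEK293T cells in medium with 2% charcoal-stripped FBS were preincubated 6 hr at 37C, dosed with compound in DMSO for 16 hr, then after the bla read, CellTiter-Glo was added for 30 min at room temperature; luminescence recorded.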

[12] = qHTS assay to identify small molecule antagonists of the estrogen receptor beta (ER-beta) signaling pathway - cell viability counter screen (AID 1259382); note: nearly all actives have a fitted effect of over 55% in size; note: potency is the fitted concentration of half-maximal effect
How it was run: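 ER-beta-UAS-bla HEK293T cells (2,000/well, 2% charcoal-stripped FBS) were pre-incubated 6 hr at 37C, then given compound plus 1nM final 17-beta-estradiol for 16 hr. Viability was read in the same wells by CellTiter-Glo luminescence after 30 min at room temperature.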

[13] = target: Estrogen receptor (Homo sapiens) (UniProt P03372); assay: qHTS assay to identify small molecule agonists of the estrogen receptor alpha (ER-alpha) signaling pathway in the presence of an antagonist (AID 1259383; calls by dose curve; note: top concentration of the series differs between compounds; nearly all actives have a fitted effect of over 15% in size)
How it was run: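 VM7Luc4E2 cells (endogenous full-length ER-alpha, 4×ERE-luciferase) were precultured 5 days in phenol red-free medium with 10% charcoal-stripped FBS, given 10.0nM ICI-182,780 (final), then treated with compounds at 15 concentrations for 22hr at 37C; luminescence read with ONE-Glo.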

[14] = qHTS assay to identify small molecule agonists or antagonists of the thyroid stimulating hormone receptor (TSHR) signaling pathway - wild type cell line counter screen (AID 1259384; calls by dose curve)
How it was run: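 Wild-type HEK293 cells were plated 18 h at 37 C/5% CO2, pin-dosed with compound plus Ro20-1724 medium, held 30 min at room temperature, then given cAMP-d2 and anti-cAMP-cryptate; fluorescence was read after 1 h. Fifteen concentrations, triplicate.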

[15] = target: Thyrotropin receptor (Homo sapiens) (UniProt P16473); assay: qHTS assay to identify small molecule antagonists of the thyroid stimulating hormone receptor (TSHR) signaling pathway (AID 1259385; calls by dose curve; note: nearly all actives have a fitted effect of over 20% in size; note: potency is the fitted concentration of half-maximal effect)
Sequence of Thyrotropin receptor (Homo sapiens) (P16473 whole entry, looked up): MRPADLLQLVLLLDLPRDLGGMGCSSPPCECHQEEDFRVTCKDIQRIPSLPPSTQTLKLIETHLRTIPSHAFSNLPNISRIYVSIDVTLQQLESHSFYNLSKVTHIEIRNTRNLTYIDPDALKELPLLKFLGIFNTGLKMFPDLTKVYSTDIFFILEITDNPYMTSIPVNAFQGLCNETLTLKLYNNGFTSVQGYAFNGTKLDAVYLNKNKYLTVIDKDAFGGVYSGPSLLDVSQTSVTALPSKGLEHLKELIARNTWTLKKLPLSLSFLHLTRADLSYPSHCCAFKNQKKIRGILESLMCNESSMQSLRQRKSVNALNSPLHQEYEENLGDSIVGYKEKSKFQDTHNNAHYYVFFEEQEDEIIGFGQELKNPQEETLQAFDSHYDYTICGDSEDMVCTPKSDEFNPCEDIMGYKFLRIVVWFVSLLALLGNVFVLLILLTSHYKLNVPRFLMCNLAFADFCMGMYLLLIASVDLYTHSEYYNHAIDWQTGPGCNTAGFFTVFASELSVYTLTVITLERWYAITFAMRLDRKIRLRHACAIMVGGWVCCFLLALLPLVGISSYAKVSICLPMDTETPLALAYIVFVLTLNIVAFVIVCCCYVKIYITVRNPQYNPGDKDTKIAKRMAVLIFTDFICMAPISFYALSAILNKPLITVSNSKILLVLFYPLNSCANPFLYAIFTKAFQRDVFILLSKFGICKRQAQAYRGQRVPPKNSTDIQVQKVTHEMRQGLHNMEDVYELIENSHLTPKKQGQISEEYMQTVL
How it was run: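 TSHR-HEK293 cells were plated and held 18 h at 37C/5% CO2, then given compound plus Ro20-1724 and stimulated with TSH at 1.5 ng/mL final. After 30 min at room temperature, cAMP was detected with cAMP-d2/anti-cAMP-cryptate (1 h) by fluorescence.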

[16] = qHTS assay to identify small molecule antagonists of the androgen receptor (AR) signaling pathway using the MDA cell line in the presence of 0.5 nM R1881 - cell viability counter screen (AID 1259242); note: nearly all actives have a fitted effect of over 45% in size
How it was run: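 MDA-kb2 cells (human breast carcinoma, stably carrying MMTV-luciferase reporter) were exposed to compounds with 0.5 nM R1881 (final) for 16 hr at 37C, 0% CO2; viability then read as live-cell protease fluorescence (CellTiter-Fluor, 30 min) in the same wells.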

[17] = qHTS assay to identify small molecule phospholipidosis (PLD) inducers (AID 1259344; active = well fitted curve in the direction sought with a large enough effect; an effect the other way counts as inactive or inconclusive)
How it was run: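 HepG2 cells on collagen I, attached 4 h at 37 C, were co-treated with compound and LipidTOX Red dye for 24 h at 37 C, then fixed with paraformaldehyde plus Hoechst 33342 and imaged by high-content microscopy for phospholipid accumulation.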

[18] = target: Estrogen receptor beta (Homo sapiens) (UniProt Q92731); assay: qHTS assay to identify small molecule antagonists of the estrogen receptor beta (ER-beta) signaling pathway (AID 1259378; active = well fitted inhibition curve with a large enough effect in the signal ratio in the repeat runs, not every such curve was filed as active; the % refers to the signal ratio)
How it was run: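 ER-beta-UAS-bla HEK293T (GripTite) cells in 2% charcoal-stripped FBS medium were preincubated 6 hr at 37C, dosed with compound, then stimulated with 1 nM E2 (final) for 16 hr; beta-lactamase reporter read by B/G FRET fluorescence after 2 hr substrate loading.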

[19] = target: Androgen receptor (Homo sapiens) (UniProt P10275); assay: qHTS assay to identify small molecule antagonists of the androgen receptor (AR) signaling pathway using the MDA cell line in the presence of 0.5 nM R1881 (AID 1259243); note: nearly all actives have a fitted effect of over 50% in size
Sequence of Androgen receptor (Homo sapiens) (P10275 whole entry, looked up): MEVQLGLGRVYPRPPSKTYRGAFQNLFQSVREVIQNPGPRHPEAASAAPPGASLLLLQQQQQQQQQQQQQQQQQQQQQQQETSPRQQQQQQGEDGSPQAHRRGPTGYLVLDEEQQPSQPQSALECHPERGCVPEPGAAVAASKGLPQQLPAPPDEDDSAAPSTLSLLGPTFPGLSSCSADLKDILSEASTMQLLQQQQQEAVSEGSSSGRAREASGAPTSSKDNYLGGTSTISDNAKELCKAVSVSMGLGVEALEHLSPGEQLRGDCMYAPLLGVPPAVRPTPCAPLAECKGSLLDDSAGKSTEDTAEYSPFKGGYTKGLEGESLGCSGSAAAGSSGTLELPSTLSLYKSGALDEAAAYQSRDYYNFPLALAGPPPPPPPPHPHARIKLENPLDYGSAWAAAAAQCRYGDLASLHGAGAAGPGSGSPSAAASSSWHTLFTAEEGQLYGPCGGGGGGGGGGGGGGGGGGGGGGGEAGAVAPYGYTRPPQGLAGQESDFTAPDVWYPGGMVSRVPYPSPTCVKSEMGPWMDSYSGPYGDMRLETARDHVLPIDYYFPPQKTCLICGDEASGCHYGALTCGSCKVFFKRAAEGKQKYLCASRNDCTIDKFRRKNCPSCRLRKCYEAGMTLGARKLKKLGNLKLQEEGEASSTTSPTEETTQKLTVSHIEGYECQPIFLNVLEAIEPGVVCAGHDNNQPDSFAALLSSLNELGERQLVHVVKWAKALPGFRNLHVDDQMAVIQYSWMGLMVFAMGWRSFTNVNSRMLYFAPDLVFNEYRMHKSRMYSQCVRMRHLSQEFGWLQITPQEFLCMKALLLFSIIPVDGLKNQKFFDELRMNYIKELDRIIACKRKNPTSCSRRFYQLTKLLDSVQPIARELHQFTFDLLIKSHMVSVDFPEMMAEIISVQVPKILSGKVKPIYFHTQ
How it was run: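 MDA-kb2 human breast carcinoma cells carrying an MMTV-luciferase reporter (AR- and GR-responsive) were plated, rested 5 hr at 37C, dosed with compounds, then stimulated with 0.5 nM R1881 (final) for 16 hr; luminescence was read after ONE-Glo.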

[20] = target: Androgen receptor (Homo sapiens) (UniProt P10275); assay: qHTS assay to identify small molecule agonists of the androgen receptor (AR) signaling pathway in the presence of an antagonist (AID 1259381; calls by dose curve; note: nearly all actives have a fitted effect of over 15% in size)
How it was run: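 MDA-kb2 human breast carcinoma cells carrying an MMTV-luciferase reporter (AR- and GR-responsive) were treated with compounds at 15 concentrations plus 3.0uM final nilutamide for 16hr at 37C without CO2; luminescence was read after ONE-Glo addition.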

Compound | Potency [1] | Potency [2] | Potency [3] | Potency [4] | Potency [5] | Potency [6] | Potency [7] | Potency [8] | Potency [9] | Potency [10] | Potency [11] | Potency [12] | Potency [13] | outcome [14] | Potency [15] | Potency [16] | outcome [17] | Potency [18] | Potency [19] | Potency [20]
CCCN(CCC)c1c([N+](=O)[O-])cc(C(C)C)cc1[N+](=O)[O-] | inactive | inactive | inactive | inactive | inactive | inactive | inactive | inactive | inactive | inactive | inactive | inactive | inactive | inactive | inactive | – | – | – | – | –
CCCCCCCCn1sccc1=O | – | 30.7 µM (active) | inactive | inactive | 4.34 µM (active) and 3.21 µM (active) | 4.34 µM (active) | inactive | 1.37 µM (active) and 1.02 µM (active) | inactive | 61.3 µM (active) and 57.1 µM (active) | 30.7 µM (active) and 28.6 µM (active) | 27.4 µM (active) and 28.6 µM (active) | inactive | inactive | 61.3 µM (active) and 71.9 µM (active) | – | – | – | – | –
CC(C)(c1ccccc1)c1cc(-n2nc3ccccc3n2)c(O)c(C(C)(C)c2ccccc2)c1 | – | inactive | inactive | inactive | inactive | inactive | inactive | – | inactive | inactive | inactive | inactive | inactive | inactive | inactive | inactive | – | – | – | –
CCCCCl | – | – | inactive | inactive | inactive | inactive | inactive | inactive | – | inactive | inactive | inactive | – | inactive | inactive | inactive | inactive | – | – | –
CCCCCCCCP(=O)(O)O | – | – | inactive | inactive | – | inactive | inactive | inactive | inactive | inactive | inactive | inactive | – | inactive | inactive | inactive | – | inactive | – | –
Cc1ccc2c(C)cccc2c1 | – | inactive | inactive | inactive | – | inactive | inactive | inactive | – | inactive | inactive | inactive | inactive | inactive | inactive | inactive | – | – | – | –
CN1C(=O)CN=C(c2ccccc2)c2cc([N+](=O)[O-])ccc21 | – | inactive | inactive | inactive | – | inactive | inactive | inactive | – | inactive | inactive | inactive | inactive | – | inactive | – | inactive | – | inactive | inactive
NC(=O)CF | – | inactive | inactive | inactive | inactive | inactive | inactive | inactive | – | inactive | inactive | inactive | inactive | – | inactive | inactive | – | – | – | –
Oc1cccc(Cl)c1 | – | inactive | inactive | inactive | – | inactive | inactive | inactive | – | inactive | inactive | inactive | inactive | – | – | inactive | – | – | – | –
